Bioassay records deposited in PubChem BioAssay by National Center for Advancing Translational Sciences (NCATS).
IL1B secr inh: qHTS for Inhibitors of Inflammasome Signaling: IL-1-beta AlphaLISA Primary Screen | THP-1 LPS/ATP IL-1B secretion, AlphaLISA, 16 h; active compounds read low | activity change, % at 57.5 µM | 360,000 tested, 4.7% active | AID 743279, 2014; in the data active = activity change below about -50%; inconclusive = mostly about -30% to -49%; also: % is scaled to controls: 0 for no effect and ±100 for the full control effect
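THP-1 cells pretreated 1 hr with compounds (up to 57.5 uM final), then stimulated with LPS (250 ng/mL final) plus ATP (1.25 mM final); secreted IL-1B measured by AlphaLISA after 16 hr, decreased signal indicating inhibition.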
D3 ag: qHTS of D3 Dopamine Receptor Agonist: qHTS. max activation, %. D3R DiscoveRx beta-arrestin cells, luminescence, 90 min. 410,000 tested, 0.58% active; in the data active = max activation above about 30%; also: 0% is about no effect
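Agonist mode: compounds and dopamine controls were applied to plated cells for 90 min at 37 degrees C after an overnight attachment at 1500 cells/well. Luminescent read-out followed 30 - 60 minutes at room temperature with DiscoveRx detection reagent.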
DT40 TDP1 no CPT: qHTS for Inhibitors of human tyrosyl-DNA phosphodiesterase 1 (TDP1): qHTS in cells in absence of CPT; DT40 Tdp1-/- hTDP1 cells, no CPT, ATP luminescence, 48 h; Potency, µM (highest dose often 46.2 µM), for inactives: top-dose activity change, negative = growth inhibition, usual class: inhibitors; 420,000 tested, 15% active; also: potency is read from the fitted curve at half-maximal effect; % is scaled to controls: 0 for no effect and ±100 for the full control effect; nearly all actives have a fitted effect of over 55% in size
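Growth of hTDP1-complemented DT40 Tdp1-knockout cells is measured by ATP luminescence after at least 48 hr compound exposure at 37 °C, with DMSO substituting for the 20 nM CPT used in the parallel screen.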
DT40 TDP1 CPT: qHTS for Inhibitors of human tyrosyl-DNA phosphodiesterase 1 (TDP1): qHTS in cells in presence of CPT. AID 686979, 2013. Potency, µM (titrated, usually from 46.2 µM), without a hit: at the top dose activity change, negative = growth inhibition, most hits filed as inhibitors. 420,000 tested, 12% active. chicken DT40 Tdp1-/-;hTDP1 cells + 20 nM CPT, ATP luminescence, 48 h; also: potency is read from the fitted curve at half-maximal effect; % is scaled to controls: 0 for no effect and ±100 for the full control effect; nearly all actives have a fitted effect of over 55% in size
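Cell growth measured by CellTiter-Glo luminescence after a minimum 48 h, 37 C compound exposure with 20 nM CPT in Tdp1-knockout DT40 cells stably expressing hTDP1, seeded 400/well; qHTS titration format.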
ClpP mod: qHTS Assay for Activators of ClpP | Potency, µM (titrated, usually from 57.5 µM), without a hit: at the highest dose activity change, negative = active | 340,000 tested, 1.9% active | ATP-dependent Clp protease proteolytic subunit (Bacillus subtilis (strain 168)), P80244 | purified B. subtilis ClpP, FRET peptide cleavage, 20 min; active = well fitted falling curve with a large enough effect; inconclusive = small, poorly fitted or top-dose-only effect; inactive = no such curve, though single readings can be large or run the other way; also: potency is read from the fitted curve at half-maximal effect; the source files actives as falling curves though it sought activators and does not explain the sign; nearly all actives have a fitted effect of over 65% in size
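ClpP 10 microg/mL final, pH 8 Tris/KCl buffer with BSA, glycerol, Tween-20; compound pinned in; FRET-FV substrate; RT 20 min; Ex320/Em430; ΔFRET vs ADEP 5.8 microM, DMSO, no enzyme.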
D3 antag: qHTS of D3 Dopamine Receptor Antagonist: qHTS; max response, negative = inhibition, %; D3R cells, DiscoveRx beta-arrestin luminescence, antagonist mode; active compounds read low; 360,000 tested, 2.5% active; D(3) dopamine receptor (Homo sapiens), P35462; AID 652054, 2013; in the data active = max response below about -50%; inconclusive = no clear call, values can overlap the other calls; also: % is scaled to controls: 0 for no effect and ±100 for the full control effect
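Cells plated overnight at 1500 cells/well, then exposed to library compounds with dopamine controls for 90 minutes at 37 degrees C. DiscoveRx reagent added for 30–60 minutes at room temperature; luminescence read, quantitative HTS format.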
* hit, by the source's call; ? = inconclusive; . = not tested or not shown; ! = not active in a repeat; [ ] = dose if it differs, or a comment. An excerpt weighted towards active compounds, which were near 21% of everything screened. Unless noted, calls follow the shape of the dose curve; as a rule, active = well fitted inhibition curve with a large enough effect; inconclusive = small, poorly fitted or top-dose-only effect; inactive = flat fitted curve, though single readings scatter.

SMILES | IL1B secr inh | D3 ag | DT40 TDP1 no CPT | DT40 TDP1 CPT | ClpP mod | D3 antag
NS(=O)(=O)c1cccc(NC(=O)CCCNC(=O)c2ccc(Cl)cc2)c1 | 98.2 | -5.2 | 10.1% | 3.9% | . | -23.9
N#Cc1ccccc1Sc1ccccc1C(=O)NCC(c1ccco1)N1CCCCC1 (configuration not stated) | -12.2 | -6.0 | ? | ? | 0.4% | -7.8
Fc1ccc(-n2ncc3c(N4CCN(Cc5ccccc5)CC4)ncnc32)cc1 | . | -9.9 | -21.3% | -12.3% | -3.2% | .
CC(OC(=O)C1CCC1)C(=O)Nc1cc(Cl)cc(Cl)c1 (configuration not stated) | -0.2 | -0.8 | -18.7% | 1.0% | -7.0% | -16.2
COCCCNc1c2c(nc3ccccc13)CCC2 | 33.3 | -6.7 | ? | ? | -1.6% | 31.1
CCc1nc2ccc(C(=O)NCc3cccs3)cn2c1N(CC)Cc1cccc(Br)c1 | -54.2* | -3.9 | 11.6µM* | 20.6µM* | -6.4% | 16.7
CCCCn1c(=N)n(CC(=O)c2ccco2)c2ccccc21 | ? | 1.6 | ? | ? | -0.7% | 21.3
COCC1=C(C(=O)OC(C)OC(=O)OC(C)C)N2C(=O)[C@@H](NC(=O)/C(=N\OC)c3csc(N)n3)[C@H]2SC1 (some centres not stated) | 14.5 | 0.5 | 1.33µM*! | 3.35µM*! | 0.1% | 9.1
O=C(Oc1cc(=O)oc2c1c(=O)n1c3c(cccc23)CC1)c1ccc(F)cc1 | . | -2.1 | 23.1µM* | -26.0% | . | -2.7
COc1ccc(C(=O)Nc2ccc3oc(-c4cccnc4)nc3c2)cc1 | . | 5.9 | ? | -29.2% | 4.6% | .
CC(C)CNC(=O)c1cc([N+](=O)[O-])ccc1N1CCCCC1 | 0.3 | 0.0 | 23.1µM* | ? | 0.6% | -5.5
CCCCCNC(=O)C(c1ccccc1F)n1c(=O)c(-c2ccco2)nc2ccccc21 (configuration not stated) | -5.1 | -5.3 | ? | ? | ? | -10.3
Cc1ccc(C(=O)NCC(=O)OCCCn2c(=O)[nH]c3ccccc32)cc1 | 15.2 | 3.7 | -3.1% | 7.2% | . | 7.4
CCCCC(=O)NC(c1ccc(OC)cc1)c1ccc2cccnc2c1O (configuration not stated) | 116.5 | 7.4 | 9.2µM* | 5.8µM* | 1.3% | 8.8
O=C(COc1ccccc1C(=O)OCC(=O)Nc1cccc2ccccc12)Nc1ccc(Br)cc1 | . | . | ? | ? | -0.3% | .
COc1ccc(N2CCN(C(=O)COC(=O)c3ccccc3OCc3ccc(F)cc3)CC2)cc1 | 12.8 | -1.9 | ? | ? | . | 9.5
O=C(c1ccc(Cl)c(S(=O)(=O)N2CCOCC2)c1)N1CCOCC1 | 21.2 | -19.6 | -11.1% | 0.4% | 31.6µM* | 6.6
COc1ccc(F)c(CN2CCOc3ccc(CN4CCC(O)(c5cccnc5)CC4)cc3C2)c1 | . | . | ? | -6.9%[9.04 µM] | . | .
Cc1c(N2C(=O)/C(=C3\C(=O)N(CC(=O)O)c4ccccc43)SC2=S)c(=O)n(-c2ccccc2)n1C | 0.0 | -13.3 | ? | ? | -1.7% | -27.3
O=S1(=O)CC(O)C(NCc2ccco2)C1 (configuration not stated) | -13.2 | -1.2 | 3.1% | 16.3% | -2.4% | 21.1
CCc1ccc(-n2c(=O)c3c4c(sc3n(Cc3ccccc3C#N)c2=O)CCC4)cc1 | . | -11.8 | -7.2% | -11.6% | 1.4% | .
CCCNC(=O)c1ccc(N2CCC3(CC2)CC(c2cccc(Br)c2)=NO3)c(NC(=O)c2c(Cl)cccc2Cl)c1 | -6.6 | -38.8 | -16.0% | -9.5% | -0.8% | -9.2
Cc1ccc(CCNC(=O)c2cc3sccc3n2Cc2ccc(Cl)cc2)cc1 | . | -25.6 | -7.6% | -16.1% | ? | .
Cn1c(SCc2ccccc2Br)nc2ccccc2c1=O | 58.3 | 2.9 | ? | ? | -6.8% | 128.3
CC(=O)c1ccc(N2CCN(C(=O)COc3ccccc3F)CC2)c(F)c1 | 16.5 | 1.6 | 23.1µM* | ? | -2.6% | 29.6
SMILES | IL1B secr inh | D3 ag | DT40 TDP1 no CPT | DT40 TDP1 CPT | ClpP mod | D3 antag
CC(C)CNc1nc(N)c([N+](=O)[O-])c(N2CCCCCC2)n1 | -13.0 | 12.7 | 16.4µM* | ? | . | 4.1
CC(C)c1nc2c(c(=O)c3ccccc3n2C)c(=O)n1CCc1ccccc1 | . | 3.1 | 9.2µM* | ? | . | 4.7
COc1cc(N=c2c([N+](=O)[O-])nn(-c3ccc4c(c3)OCCO4)n2O)cc(OC)c1 | -22.3 | 2.6 | 1.64µM* | 1.46µM* | -2.0% | ?
O=C(CN1c2cccc3cccc(c23)S1(=O)=O)NCc1ccccc1Cl | -2.5 | -3.0 | ? | ? | 4.1% | -15.6
O=C(C(=S)N1CCOCC1)c1c[nH]c2ccccc12 | 23.0 | 20.4 | -3.7% | 9.3% | 1.3% | 8.2
Cc1cnc(-n2ncc(C(=O)NCCN3CCOCC3)c2C2CC2)nc1-c1cccs1 | . | . | -21.7% | 21.1% | . | .
CC(=O)NC(c1ccc(Cl)cc1)c1ccc2cccnc2c1O (configuration not stated) | 83.2 | 0.8 | 2.59µM* | 4.11µM* | -0.6% | 37.2
Cc1cccc(C(=O)N2CCN(Cc3ccc4c(c3)OCO4)CC2)c1 | -29.8 | -12.0 | ? | ? | -2.3% | -80.5*
COc1cc2c(cc1OC)C(C)N(CC(=O)Nc1ccc(C)c(S(=O)(=O)N3CCOCC3)c1)CC2 (configuration not stated) | -3.2 | 0.2 | 16.4µM* | ? | -1.8% | 1.1
Cc1cccc(NC(=O)c2cccc(NC3=NC4CS(=O)(=O)CC4S3)c2)c1 (configuration not stated) | -12.3 | 1.9 | -3.4% | -20.5% | -0.2% | -9.9
COC(=O)c1ccccc1S(=O)(=O)N1CCC(C(=O)OCc2ccc([N+](=O)[O-])cc2)CC1 | 12.8 | 1.1 | -26.2% | -10.2% | 1.4% | 16.8
O=[N+]([O-])c1cc(Br)cc(C=Nc2ccc3c(c2)OCO3)c1O | 38.7 | -14.4 | -4.3% | -15.2% | 3.2% | -78.3*
CCc1nc2ccc(C(=O)Nc3cccc(NS(C)(=O)=O)c3)cn2c1N(CCC(C)C)CCN(C)C | ? | -4.0 | 18.4µM* | 16.4µM* | 0.7% | 1.5
CCn1c(=O)n(CC)c2cc(N3CCCC3)c(NC(=O)c3ccc(F)cc3)cc21 | 48.7 | 3.2 | 18.4µM* | 23.1µM* | -0.6% | 37.7
